SMILES strings stand for the structures. Results filed as inconclusive are left out. Entries that show only a call come without a potency. Unmarked numbers belong to inactive results. Active and inactive are the calls of the source. Calls come from the whole dose curve; as a rule, active = well fitted activation curve with a large enough effect in the repeat runs; inconclusive = weak or mixed curves; inactive = flat fitted curve, though single readings scatter.
Potency is the fitted concentration of half-maximal effect.

The test can be described thus: A CellTox Green Cytotoxicity Assay to monitor cytotoxicity in HepG2 cells - 16 hour (AID 1224876). Note: nearly all actives have a fitted effect of over 45% in size. The note with it: CellTox Green fluorescence; series mostly up to 76.8 µM. The source says:
National Center for Advancing Translational Sciences [NCATS]
NIH Chemical Genomics Center [NCGC]
U.S. Environmental Protection Agency [EPA]
National Institutes of Environmental Health Sciences [NIEHS]
National Toxicology Program [NTP]
Cell-based models are critical for drug discovery. Determining the natural cytotoxic effects resulting from test compounds is an essential research activity. A CellTox Green Cytotoxicity Assay to monitor cytotoxicity in real time of continues cell culture during 40 hours of the compound treatment was used to screen Tox21 10K library compounds in HepG2 cells. CellTox Green Cytotoxicity Assay is a nonlytic, homogeneous, biofluorescent method to measure cytotoxicity in cell culture after experimental manipulation. The assay system uses a proprietary asymmetric cyanine dye that is excluded from viable cells but preferentially stains the dead cell's DNA. […] Viable cells produce no appreciable increases in fluorescence. Therefore, the fluorescence signal produced by the binding interaction with dead cell DNA is proportional to cytotoxicity.
The mixture of HepG2 cell suspension and reagents were dispensed at 600cells/6 ul/well in 1536-well tissue culture treated black solid bottom plates using a Multidrop dispenser. After the assay plates were incubated at a 37 C/5% CO2 incubator for 5 hours, 23 nL of compounds dissolved in DMSO, positive and negative controls was transferred to the assay plate by a pintool work station. The plates were incubated at 37 C for 40 hours. The fluorescence intensity were measured at 0h, 8h, 16h, 24h, 32h and 40h time points using ViewLux plate reader during compound treatment.
As to `CC1(c2ccccc2)OC(C(=O)O)=CC1=O` (stereo not given), the Potency entry was “inactive”. In the case of `CCCCCCc1ccc(-c2ccc(C#N)cc2)cc1`, the Potency result was “inactive”. With `COC(C)OC`, the Potency entry is “inactive”. On to `CC(C)(O)c1ccc(CNC(=O)c2cccnc2Oc2ccc(F)cc2)cc1`, for which the Potency result is “inactive”.

`O=C(O)c1nc(Cl)c(Cl)c(Cl)c1Cl`: the Potency entry was “inactive”. Still for that read-out and setting: the result for `C=CCOC(=O)CCC1CCCCC1` reads “inactive”.

Consider `OC(C#CCN1CCCC1)(c1ccccc1)c1ccccc1`, for which the Potency entry is “inactive”. Turning to `OCCNCc1ccccc1`, the Potency result was “inactive”. As for `C[C@@H](c1ncncc1F)C(O)(Cn1cncn1)c1ccc(F)cc1F` (stereo not given in full), the Potency result was “inactive”. With `Cc1cccc(C)c1NC(=O)CN(CC(=O)O)CC(=O)O`, the Potency result is “inactive”.

In the case of `CCNc1cc(O)ccc1C`, the Potency entry is “inactive”.

Turning to `CCOC(=O)c1cccnc1`, the Potency entry was “inactive”. Consider `O=C1c2ccccc2S(=O)(=O)N1CCCCN1CCN(c2ncccn2)CC1`, for which the Potency entry was “inactive”.

`OCc1cc(C(O)CNCCCCCCOCCCCc2ccccc2)ccc1O` (stereo not given): the Potency was 23.9 µM (active). `C=C(C)C(=O)OCC`: the Potency entry was “inactive”. Same read-out and setting: to `Nc1ncn([C@H]2C[C@H](O)[C@@H](CO)O2)c(=O)n1` belongs “inactive”; to `CCCCC(CC)COC(=O)CCCCCCCCC(=O)OCC(CC)CCCC` (stereo not given), “inactive”; to `COc1ccc(C(=O)N2CCN(CC(=O)N3CCOCC3)CC2)cc1`, “inactive”. For the compound `CN(C)CCN(Cc1ccc(Cl)cc1)c1ccccn1`, the Potency entry is “inactive”. Take `CC(C)(C)OCC1CO1` (stereo not given): the Potency result is “inactive”. As to `CCCCC(=O)OCC(=O)[C@H]1[C@H](C)C[C@H]2[C@@H]3C[C@H](F)C4=CC(=O)C=C[C@]4(C)[C@@]3(F)[C@@H](O)C[C@@]21C`, the Potency entry is “inactive”. For the compound `Cc1oc2c(NC(=O)c3c(Cl)cccc3Cl)cccc2c1C(C)(C)O`, the Potency entry was “inactive”. `Nc1cc(C(=O)O)c(O)c(S(=O)(=O)O)c1`: the Potency entry is “inactive”. For the compound `C=C(C)C(=O)OCCO`, the Potency entry was “inactive”. For `O=[N+]([O-])c1ccc(NCCO)c(OCCO)c1`, the Potency result was “inactive”. As for `CCOc1ccc(N)c([N+](=O)[O-])c1`, the Potency entry was “inactive”. `C[N+]1(CC2COC(c3ccccc3)(C3CCCCC3)O2)CCCCC1` (stereo not given): the Potency entry is “inactive”.

As for `C/C(=C(\CCOP(=O)(O)O)SC(=O)c1ccccc1)N(C=O)Cc1cnc(C)nc1N`, the cytotoxicity increase was 0.668% [at 6.97 µM]. With `CC(C)=CCC/C(C)=C/CC/C(C)=C/CO`, the Potency entry was “inactive”.

`CC(C)Cc1ccc(C(C)C(=O)OCc2ccccn2)cc1` (stereo not given): the Potency entry is “inactive”. Regarding `OC[C@H]1O[C@@H](OCCc2ccc(O)cc2)[C@H](O)[C@@H](O)[C@@H]1O`, the Potency entry was “inactive”. In the case of `Cc1cccc(C)c1OCC(=O)N[C@@H](Cc1ccccc1)[C@@H](O)C[C@H](Cc1ccccc1)NC(=O)[C@H](C(C)C)N1CCCNC1=O`, the Potency entry was “inactive”. For the compound `CCOCC(O)COc1ccc(NC(=O)CC[S+](C)C)cc1` (stereo not given), the Potency result is “inactive”.

In the case of `COc1ccc(C)cc1[N+](=O)[O-]`, the Potency entry is “inactive”. For `COc1cc2nc(N(C)CCCNC(=O)C3CCCO3)nc(N)c2cc1OC` (stereo not given), the Potency result was “inactive”. For the compound `Brc1c2ccccc2c(Br)c2ccccc12`, the cytotoxicity increase is 2.77% [at 6.97 µM].

As for `OCCN1CCN(CCCN2c3ccccc3C=Cc3ccccc32)CC1`, the Potency entry was “inactive”. Take `COc1ccc(C(=O)Nc2nc3ccccc3c(NCc3ccccc3)c2C#N)cc1`: the Potency entry is “inactive”. Take `C=CC(=O)OCCOc1ccccc1`: the Potency entry was “inactive”. For `O=C(O)C1(C(=O)O)CCC1.[NH2-].[NH2-].[Pt+2]`, the Potency entry is “inactive”.
